# Assay outcomes deposited in PubChem BioAssay by The Scripps Research Institute Molecular Screening Center.
# DAX1 inh-1 – inhibitors of DAX1 repression of SF-1 activated StAR promoter; 370,000 tested, 1.1% active; inhibition, % at 6.8 µM; HEK293T StAR-luciferase reporter, SF-1/DAX-1 repression relief;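 active means inhibition above the mean over all tested compounds plus 3 SD, cut at about 3.6% in these data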;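 further: 0% = DAX-1 cells with DMSO and 100% = cells lacking DAX-1 with DMSO; higher inhibition means more luminescence from relief of DAX-1 repression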
# hcDAF12 agonist – H. contortus DAF-12 activation, primary screen; HEK293 hcDAF-12 lit1-tk-luc reporter, luminescence; 0% DMSO, 100% Δ7-dafachronic acid; activation, % at 6.8 µM; 370,000 tested, 1.4% active; AID 652067;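 active means activation above the mean of all tested compounds plus 3 SD, cut at about 5.5% in these data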;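 further: 100% = response to 3 µM Δ7-dafachronic acid high control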
# DAX1 inh-2 – inhibits human nuclear receptor DAX1. P51843. HEK293 Gal4-DAX1 luciferase reporter, luminescence. inhibition, % at 6.75 µM. 340,000 tested, 0.99% active. AID 504766;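 active means inhibition above the mean over all tested compounds plus 3 SD, cut at about 4.2% in these data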;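 further: 0% = DAX1-transfected cells with DMSO and 100% = empty-vector control cells with DMSO; inhibition shows as a rise in luminescence from relieved DAX1 repression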
# Target sequence (P51843 207-470 limits assumed): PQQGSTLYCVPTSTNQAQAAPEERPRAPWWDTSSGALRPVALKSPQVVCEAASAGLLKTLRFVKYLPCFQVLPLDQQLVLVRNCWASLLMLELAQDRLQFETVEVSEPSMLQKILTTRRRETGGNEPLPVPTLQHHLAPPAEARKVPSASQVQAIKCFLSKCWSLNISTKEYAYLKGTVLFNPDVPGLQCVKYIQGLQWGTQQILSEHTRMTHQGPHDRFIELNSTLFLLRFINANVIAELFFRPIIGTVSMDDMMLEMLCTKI
# ssDAF-12 act – S. stercoralis DAF-12 activation, primary screen; 370,000 tested, 1% active; HEK293 ssDAF-12/GRIP1 lit1-tk-luc reporter, luminescence; % of 3 µM dafachronic acid response; activation, % at 6.8 µM;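 active means activation above the mean over all tested compounds plus 3 SD, cut at about 0.9% in these data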;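 further: 0% = DMSO-only wells and 100% = 3 µM delta7-dafachronic acid wells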
# AHR activator – activators of human aryl hydrocarbon receptor; AID 2796; 320,000 tested, 2.5% active; AHR-responsive luciferase reporter cells, luminescence; activation, % at 5 µM; in the data active means activation above about 47%;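 further: 0% = vehicle wells and 100% = reference agonist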
# hgDAF-12 ag – activates the H. glycines DAF-12 receptor ligand-binding domain. activation, % at 6.8 µM. HEK293 GAL4-hgDAF12 UAS-luciferase reporter, agonist luminescence; normalized to butyrate control. AID 687014. 370,000 tested, 1.8% active;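 active means activation above a cutoff set at the mean of all screened compounds plus 3 SD, cut at about 10% in these data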;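 further: 0% = DMSO wells and 100% = sodium butyrate wells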
# AHR act cf – human AHR activation, confirmation; shares compounds with AHR activator; human cells, AHR-responsive luciferase reporter, luminescence; activation, % at 9 µM; 2,300 tested, 87% active; AID 2845; in the data active means activation above about 49%;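 further: HepG2 hepatoma cells carrying a DRE-driven firefly luciferase reporter; 0% = vehicle wells and 100% = reference agonist wells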
# PXR act counter – counter-screen for AHR activators: human PXR activators. shares compounds with AHR activator. cell-based PXR reporter, luciferase luminescence. activation, % at 11.6 µM. 2,300 tested, 88% active. AID 434939; in the data active means activation above about 11%;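 further: human hepatoma DPX-2 cells expressing full-length human PXR; 0% = DMSO and 100% = reference agonist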
# Active calls of the source: *; x = not tested or not shown. Rows were chosen to be rich in hits. Some 5.7% of all compounds tested hit in one or more screens of this group.
SMILES,DAX1 inh-1,hcDAF12 agonist,DAX1 inh-2,ssDAF-12 act,AHR activator,hgDAF-12 ag,AHR act cf,PXR act counter
Cc1[nH]n(C(N)=S)c(=O)c1N=Nc1cccc(C(F)(F)F)c1,0,2,2,-1,143*,2,74*,21*
O=S(=O)(NNc1ncc(C(F)(F)F)cc1Cl)c1ccc(F)cc1F,3,3,1,0,114*,1,103*,x
CCC(C)n1c(/C=C/c2ccccc2)nc2ccccc21 (stereo not drawn),0,2,-1,-1,47,3,x,x
COc1ccc(C#Cc2ccc3c(c2)c(=O)c2ccccc2n3C)cc1,0,1,0,-1,91*,4,103*,14*
COc1ccccc1C=CC(=O)C=Cc1ccccc1OC,-6,-2,-3,-1,x,-10,x,x
Cc1cccc(-c2nnc(NC(=O)c3ccco3)s2)c1,2,1,2,0,164*,4,129*,54*
Cc1nn(-c2ccc(Cl)cc2)c2[nH]c(=O)c(CNCc3ccc4c(c3)OCO4)cc12,-1,2,3,-1,88*,-2,83*,36*
CC12CC3CC(C)(C1)CC(C(=O)Nc1nncs1)(C3)C2,0,-2,2,-1,-2,0,x,x
C=CCc1c(C)nc(-c2ccccc2)nc1N/N=C/c1ccccc1,0,1,-1,-2,33,6,x,x
Cc1ccc2c(c1)N=C(c1ccc(Cl)cc1)CO2,3,4,0,1,135*,6,108*,31*
Cc1cccc(NC(=O)c2cnc3scc(C)n3c2=O)c1,2,5,2,-1,79*,6,96*,57*
O=C1c2cccc3cccc(c23)C(=O)N1CCN1CCN(C(=S)Nc2ccc(Cl)cc2)CC1,0,0,-1,-1,97*,-1,110*,65*
O=C(COc1ccc(Br)cc1CNCCc1ccccc1)NCc1ccccc1,0,3,4,-1,114*,3,90*,44*
CCOC(=O)C1(C)CCCN(C(=O)c2ccc(OC)c(OC)c2)C1 (stereo not drawn),-1,1,x,-1,x,-1,x,x
Cc1ccsc1/C=N/n1c(-c2ccccc2)n[nH]c1=S,0,0,0,-1,80*,2,68*,46*
CC(C)(C)C1CCC(N2CCN(c3ccccc3)CC2)CC1 (stereo not drawn),-1,-2,1,0,-2,3,x,x
O=C(C[n+]1cc(Br)cc2ccccc21)c1ccc(Br)cc1,0,5,-1,-1,101*,1,112*,30*
COCCNC(=O)/C(C#N)=C/c1c(F)cccc1Cl,1,-2,-1,-1,-2,4,x,x
O=C(N/N=C/c1cn(Cc2ccccc2)c2ccccc12)c1cccnc1,-2,-4,-4,-2,86*,-4,-9,-3
Cc1nn(CC(=O)Nc2ccc(C(=O)N3CCCC3)cc2)c(=O)c2ccccc12,-1,-1,-1,-1,86*,-2,5,5
CCOC(=O)C1=C(COC(=O)c2ccco2)NC(=O)NC1CC (stereo not drawn),0,1,1,-1,-2,3,x,x
O=C1c2cccnc2C(=O)N1Cc1ccc(S(=O)(=O)N2CCOc3ccccc32)cc1,-1,1,0,-1,0,0,x,x
O=C(Nc1ccc2c(c1)OCO2)c1cc(-c2ccncc2)nc2ccccc12,0,3,0,0,94*,2,95*,35*
COc1ccc(N2CC(C(=O)N[C@@H](CC(C)C)C(=O)NC3CCCC3)CC2=O)cc1 (stereo partly drawn),0,2,0,0,0,-1,x,x
CS(=O)(=O)c1ccc(C(=O)NC2CCCCC2)cc1,0,2,-1,-1,2,1,x,x
SMILES,DAX1 inh-1,hcDAF12 agonist,DAX1 inh-2,ssDAF-12 act,AHR activator,hgDAF-12 ag,AHR act cf,PXR act counter
O=C(CC(C(=O)NCc1ccccc1)c1nc2ccccc2c(=O)[nH]1)NCc1ccccc1 (stereo not drawn),0,1,4,-1,4,3,x,x
N#Cc1ccccc1NC(=O)COc1ccccc1C(=O)Nc1ccccc1,-3,1,1,0,93*,-2,95*,41*
CCOC(=O)/C(C#N)=C/c1cc(C)n(-c2ccc(C)cc2)c1C,0,2,1,-1,4,5,x,x
CCOC(=O)CCCCCN(Cc1ccccc1)S(=O)(=O)c1ccc([N+](=O)[O-])cc1,-1,-2,1,-1,92*,0,2,27*
COc1cccc(-n2c(SCC(=O)Nc3cc(C)on3)nc3c([nH]c4ccccc43)c2=O)c1,0,3,-1,-1,103*,4,103*,63*
Cc1ccccc1/C=C1\Oc2ccccc2C1=O,0,0,0,-1,99*,4,92*,98*
O=C(C1CCCN1S(=O)(=O)c1cccc2nsnc12)N1CCN(c2ccccc2)CC1 (stereo not drawn),x,x,-1,x,0,x,x,x
COCc1cc(=O)n2[nH]c(-c3cccc(Br)c3)cc2n1,2,4,4,0,120*,6,115*,13*
CCCc1cc(=O)oc2cc(C)cc(OCC(=O)Nc3cccnc3)c12,-1,-1,-2,-1,116*,4,82*,26*
O=C(NCCC(=O)N1CCN(S(=O)(=O)c2ccccc2Cl)CC1)Nc1ccccc1,-1,0,0,-1,1,0,x,x
Clc1nc2ccccc2cc1-c1nnn(-c2ccccc2Br)n1,0,3,1,0,17,1,x,x
Cn1c(SCC(=O)N2CCCC2=O)nc2ccccc21,-1,2,1,-1,4,3,x,x
O=[N+]([O-])c1ccc(NN=Cc2ccccc2O)nc1,-4,1,-3,-2,x,-1,x,x
COc1ccc(NC(=O)c2ccc(C)cc2)c(OC)c1,1,4,1,0,120*,12*,96*,x
CC(=O)N1c2ccc(S(=O)(=O)N3CCCC3)cc2CC1C(=O)NC(C)C (stereo not drawn),0,2,0,-1,2,0,x,x
COc1cc(C(=O)Nc2ccc(S(=O)(=O)Nc3nccc(C)n3)cc2)c([N+](=O)[O-])cc1OC,0,-1,-2,-2,0,-1,x,x
O=C(CCC1CCN(Cc2ccccc2Cl)CC1)NC1CC1,0,-1,-1,-1,0,0,x,x
CSc1ncc(F)c(N(CCO)CCO)n1,0,-1,2,-1,-4,3,x,x
COc1ccc2c(c1)C(=NNc1ccc(C(=O)O)cc1)c1cc(OC)ccc1-2,0,-1,0,-1,86*,-4,108*,11*
